# Assay results published in PubChem BioAssay (NCI).
# This is part of a sample that, as a whole, favours compounds with a hit. Of some 79,000 tested, about 15% had one in any assay. A number with no mark means an inactive call. The source made the active and inactive calls. No stated cut-off is given here; in the data, active means growth inhibition above about 70%; inactive means the rest.
# Tests used:
# [1] = NCI Yeast Anticancer Drug Screen. Data for the wt1 strain (AID 149);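 further: 0% = growth of vehicle-treated wt1 cultures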; conditions: S. cerevisiae wt1 strain (SPY 50644) growth inhibition, hits give high values
# How it was run: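 Vehicle-normalised growth inhibition; strain wt1; compound exposure.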
# [2] = NCI Yeast Anticancer Drug Screen. Data for the rad50EPP+ strain (AID 151);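 further: 0% = growth of vehicle-treated control cultures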; conditions: S. cerevisiae rad50 mutant strain, hits give high values
# How it was run: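 In this screen, rad50EPP+ yeast were exposed to compounds. Growth inhibition was scored against vehicle-treated controls.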
# [3] = NCI Yeast Anticancer Drug Screen. Data for the mgt1 strain (AID 153); conditions: S. cerevisiae mgt1 mutant growth inhibition, hits give high values
# How it was run: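 mgt1 strain exposed; growth vs vehicle control recorded as inhibition.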
# [4] = NCI Yeast Anticancer Drug Screen. Data for the rad50 strain (AID 155);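 further: 0% = growth of vehicle-only cultures of the same strain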; conditions: S. cerevisiae rad50 strain growth inhibition, hits give high values
# How it was run: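 A DNA repair-deficient yeast mutant serves as the test organism; compound-induced growth inhibition is calculated against vehicle-treated cells.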
# [5] = NCI Yeast Anticancer Drug Screen. Data for the mec2-1 strain (AID 157); conditions: S. cerevisiae mec2-1 strain, hits give high values
# How it was run: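 Vehicle-treated cultures served as reference for growth inhibition of compound-exposed mec2-1 yeast.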
# [6] = NCI Yeast Anticancer Drug Screen. Data for the rad14 strain (AID 159);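 further: 0% = growth of vehicle-treated control cultures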; conditions: S. cerevisiae rad14 strain growth inhibition, hits give high values
# How it was run: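 Vehicle-treated cultures served as the baseline for growth inhibition of a DNA repair-mutant yeast strain exposed to each compound.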
# [7] = NCI Yeast Anticancer Drug Screen. Data for the sgs1 mgt1 strain (AID 161);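 further: 0% = growth of cultures given vehicle only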; conditions: S. cerevisiae sgs1 mgt1 strain, hits give high values
# How it was run: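 Test agents were incubated with a DNA-repair-mutant yeast strain. Growth was then read and compared against vehicle-treated controls.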
# [8] = NCI Yeast Anticancer Drug Screen. Data for the CLN2oe strain (AID 163);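 further: 0% = growth of vehicle-only control cultures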; conditions: S. cerevisiae CLN2oe strain, hits give high values
# How it was run: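 Inhibition relative to vehicle-treated yeast is reported. Cells: strain with genetic alteration in cell-cycle control, grown with compound.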
# [9] = NCI Yeast Anticancer Drug Screen. Data for the cln2 rad14 strain (AID 165);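 further: 0% = growth equal to vehicle treated cultures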; conditions: S. cerevisiae cln2 rad14 strain, hits give high values
# How it was run: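 Each compound was tested on cln2 rad14 yeast. Inhibition of growth was calculated against vehicle-exposed controls.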
# [10] = NCI Yeast Anticancer Drug Screen. Data for the bub3 strain (AID 167); conditions: S. cerevisiae bub3 mutant strain, hits give high values
# How it was run: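 Inhibition values come from growth of compound-treated mutant yeast normalised to vehicle-treated controls.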
# [11] = NCI Yeast Anticancer Drug Screen. Data for the wt2 strain (AID 169);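 further: 0% = growth of vehicle-treated yeast cultures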; conditions: S. cerevisiae wt2 strain growth inhibition, hits give high values
# How it was run: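 Inhibition of yeast growth was determined after compound treatment, normalised to controls receiving only vehicle.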
# [12] = NCI Yeast Anticancer Drug Screen. Data for the mlh1 strain (AID 171);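 further: 0% = growth of vehicle-treated control cultures of the same strain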; conditions: S. cerevisiae mlh1 strain growth inhibition, hits give high values
# How it was run: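 Vehicle-normalised growth inhibition of a repair- or checkpoint-altered yeast strain following compound treatment.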
# [13] = NCI Yeast Anticancer Drug Screen. Data for the sgs1 strain (AID 173);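 further: 0% = growth of vehicle-only control cultures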; conditions: S. cerevisiae sgs1 mutant, hits give high values
# How it was run: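 Screen format: yeast with repair or checkpoint alterations, compound exposure, growth read relative to vehicle.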
# [14] = NCI Yeast Anticancer Drug Screen. Data for the mlh1 rad18 strain (AID 175); conditions: S. cerevisiae mlh1 rad18 strain growth inhibition, hits give high values
# How it was run: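 Vehicle-treated cultures served as the reference for growth inhibition in a yeast strain carrying DNA damage repair alterations exposed to each compound.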
# [15] = NCI Yeast Anticancer Drug Screen. Data for the rad18 strain (AID 177); conditions: S. cerevisiae rad18 mutant growth inhibition, hits give high values
# How it was run: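 Test articles were incubated with altered yeast defective in DNA damage repair. Results are given as inhibition of growth versus vehicle.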
# [16] = at 5.0 µM (retest, dose inferred, filed as 0.5)
# [17] = at 50.0 µM (retest, dose inferred, filed as 5.0)
smiles,measurement,setting,value
O=C1c2ccccc2C(=O)c2cc(CBr)ccc21,growth inhibition,[1]; at 1.2 µM,0%
same,growth inhibition,[1]; at 3.7 µM,0%
same,growth inhibition,[1]; at 11.0 µM,-1%
same,growth inhibition,[1]; at 33.0 µM,18%
same,growth inhibition,[1]; at 100.0 µM,53%
same,growth inhibition,[2]; at 1.2 µM,27%
same,growth inhibition,[2]; at 3.7 µM,56%
same,growth inhibition,[2]; at 11.0 µM,73% (active)
same,growth inhibition,[2]; at 33.0 µM,94% (active)
same,growth inhibition,[2]; at 100.0 µM,95% (active)
same,growth inhibition,[3]; at 1.2 µM,0%
same,growth inhibition,[3]; at 3.7 µM,2%
same,growth inhibition,[3]; at 11.0 µM,4%
same,growth inhibition,[3]; at 33.0 µM,21%
same,growth inhibition,[3]; at 100.0 µM,68%
same,growth inhibition,[4]; at 1.2 µM,2%
same,growth inhibition,[4]; at 3.7 µM,14%
same,growth inhibition,[4]; [16],48%
same,growth inhibition,[4]; at 11.0 µM,29%
same,growth inhibition,[4]; at 33.0 µM,82% (active)
same,growth inhibition,[4]; [17],90% (active)
same,growth inhibition,[4]; at 50.0 µM,99.2% (active)
same,growth inhibition,[4]; at 100.0 µM,92% (active)
same,growth inhibition,[5]; at 1.2 µM,1%
same,growth inhibition,[5]; at 3.7 µM,2%
same,growth inhibition,[5]; [16],32%
same,growth inhibition,[5]; at 11.0 µM,5%
same,growth inhibition,[5]; at 33.0 µM,32%
same,growth inhibition,[5]; [17],77% (active)
same,growth inhibition,[5]; at 50.0 µM,90% (active)
same,growth inhibition,[5]; at 100.0 µM,71% (active)
same,growth inhibition,[6]; at 1.2 µM,-2%
same,growth inhibition,[6]; at 3.7 µM,6%
same,growth inhibition,[6]; at 11.0 µM,12%
same,growth inhibition,[6]; at 33.0 µM,53%
same,growth inhibition,[6]; at 100.0 µM,89% (active)
same,growth inhibition,[7]; [16],54%
same,growth inhibition,[7]; [17],89% (active)
same,growth inhibition,[7]; at 50.0 µM,99.2% (active)
same,growth inhibition,[8]; at 1.2 µM,1%
same,growth inhibition,[8]; at 3.7 µM,5%
same,growth inhibition,[8]; at 11.0 µM,8%
same,growth inhibition,[8]; at 33.0 µM,28%
same,growth inhibition,[8]; at 100.0 µM,61%
same,growth inhibition,[9]; [16],33%
same,growth inhibition,[9]; [17],76% (active)
same,growth inhibition,[9]; at 50.0 µM,57.5%
same,growth inhibition,[10]; at 1.2 µM,1%
same,growth inhibition,[10]; at 3.7 µM,0%
same,growth inhibition,[10]; [16],30%
same,growth inhibition,[10]; at 11.0 µM,1%
same,growth inhibition,[10]; at 33.0 µM,26%
same,growth inhibition,[10]; [17],79% (active)
same,growth inhibition,[10]; at 50.0 µM,86.2% (active)
same,growth inhibition,[10]; at 100.0 µM,54%
same,growth inhibition,[11]; at 1.2 µM,9%
same,growth inhibition,[11]; at 3.7 µM,3%
same,growth inhibition,[11]; at 11.0 µM,13%
same,growth inhibition,[11]; at 33.0 µM,18%
same,growth inhibition,[11]; at 100.0 µM,69%
same,growth inhibition,[12]; at 1.2 µM,2%
same,growth inhibition,[12]; at 3.7 µM,9%
same,growth inhibition,[12]; at 11.0 µM,17%
same,growth inhibition,[12]; at 33.0 µM,40%
same,growth inhibition,[12]; at 100.0 µM,85% (active)
same,growth inhibition,[13]; at 1.2 µM,-2%
same,growth inhibition,[13]; at 3.7 µM,-14%
same,growth inhibition,[13]; at 11.0 µM,23%
same,growth inhibition,[13]; at 33.0 µM,74% (active)
same,growth inhibition,[13]; at 100.0 µM,94% (active)
same,growth inhibition,[14]; [16],63%
same,growth inhibition,[14]; [17],92% (active)
same,growth inhibition,[14]; at 50.0 µM,96% (active)
same,growth inhibition,[15]; at 1.2 µM,2%
same,growth inhibition,[15]; at 3.7 µM,10%
same,growth inhibition,[15]; at 11.0 µM,23%
same,growth inhibition,[15]; at 33.0 µM,78% (active)
same,growth inhibition,[15]; at 100.0 µM,93% (active)
